Results: PubChem BioAssay

assay: basal MM1S mitochondrial membrane potential changes, profiling panel, cell-based, JC-1 fluorescence, 24 h, 100 nL compound (AID 1170); details: higher = more signal; note: test concentration not given here

| SMILES | z-score |
| --- | --- |
| COCCOC(=O)N1C(=O)[C@@]2(c3cc(C#Cc4ccc(OC)cc4)ccc31)[C@H](c1ccc(OCCO)cc1)N1[C@H](c3ccccc3)[C@H](c3ccccc3)OC(=O)[C@H]1[C@@H]2C(=O)NC[C@H](O)c1ccccc1 | -1.52 |
| CC1CC/C=C\[C@H]2OC34C=CCN(Cc5ccccc5)C(=O)[C@H]3N(CCCCCCO)C(=O)[C@@H]4C2C(=O)O1 (stereo partly drawn) | 1.34 |
| [N-]=[N+]=Nc1ccccc1[C@@H]1OC(c2ccc(OCCCO)cc2)=N[C@]1(CCS(=O)(=O)c1ccccc1)C(=O)NCC(O)CO (stereo partly drawn) | -0.763 |
| COC(=O)[C@@]1(Cc2ccccc2)[C@H]2c3cc(C(=O)N(C)C)n(CCSC(=N)N)c3C[C@H]2CN1C(=O)c1ccccc1 | -0.656 |
| CC(C)[Si](C#CCCc1ccccc1)(O[C@H](c1ccccc1)c1cn(Cc2ccccc2)nn1)C(C)C | -1.08 |
| O=C(NCc1ccc(F)cc1)[C@H]1C[C@H]2C(=O)N3CCC[C@H]3C(=O)N2[C@H]1c1ccc(O)cc1 | -0.396 |
| COC(=O)[C@]1(Cc2ccccc2)N=C(c2ccc(OCCCO)cc2)O[C@@H]1c1ccccc1CN=[N+]=[N-] | -1.34 |
| CC(C)C[C@@H]1NC(=O)[C@@H]2C[C@H](C(=O)NCCCCCCNC(=O)CS)[C@H](c3cccc(OCCO)c3)N2C1=O | -0.165 |
| O=C1O[C@@H](c2ccccc2)[C@@H](c2ccccc2)N2[C@@H](c3ccc(OCCO)cc3)[C@]3(C(=O)Nc4ccc(C#CCCO)cc43)[C@@H](C(=O)O)[C@H]12 | -0.811 |
| CCCC[C@H]1C[C@@H]1[C@@H]1N(C(C)=O)[C@H](c2cccc(OC)c2)CC12CC2 | -0.643 |
| C=C(COC)/C(=C/C[C@@H](OC(C)=O)c1ccccc1OCCO)c1cnc2ccccc2c1 | 1.4 |
| CN(C)CCCNC(=O)[C@@]1(C)c2ccccc2C(=O)N(Cc2ccc(OC(F)(F)F)cc2)[C@H]1c1ccc(CO)cc1 | 0.197 |
| C=CC[C@]1(C(=O)NCC(O)CO)COC(c2ccc(OCCCO)cc2)=N1 (stereo partly drawn) | -0.307 |
| C=CCC(OC(C)=O)[C@@H]1[C@@H](N(Cc2cccc3ccccc23)C(=O)c2ccc(-c3ccccc3)cc2)c2cc(OCCCO)ccc2N1C(=O)Cc1ccc2ccccc2c1 (stereo partly drawn) | 0.164 |
| CCCCCC1=C2CNC(CC(C)C)(C(=O)OC)C=C2C(C)C1=O (stereo not drawn) | -1.53 |
| CN1C(=O)[C@@H]2[C@@H](CC(COc3ccccc3)=C3[C@@H](CCc4ccccc4)OB(O)C[C@@H]32)C1=O | -0.904 |
| COC(=O)[C@@]1(Cc2ccc(OC)cc2)[C@H]2c3cc(C(=O)N4CCCC4)n(Cc4ccc(C(F)(F)F)nc4)c3C[C@H]2CN1C(=O)c1ccccc1 | -1.69 |
| C=CCC(OC(C)=O)[C@@H]1[C@@H](N(Cc2cc3ccccc3o2)C(=O)Cc2ccc(OC)cc2)c2cc(OCCCO)ccc2N1C(=O)c1ccc2ccccc2n1 (stereo partly drawn) | 0.576 |
| [N-]=[N+]=Nc1ccccc1[C@@H]1OC(c2ccc(OCCCO)cc2)=N[C@]1(Cc1ccccc1)C(=O)NCCN1CCOCC1 | -0.469 |
| COc1ccc(C(=O)Nc2cccc(CN3C(=O)[C@]4(O[C@H](CC(=O)N5Cc6ccccc6C[C@H]5CO)[C@@H]([Si](C)(C)c5ccc(OC)cc5)[C@@H]4C)c4ccccc43)c2)cc1 | -0.313 |
| C=CCN1C(=O)[C@@]2(O[C@@H](CCn3cc([C@H](O)c4ccccc4)nn3)[C@H]([Si](C)(C)c3ccc(OC)cc3)[C@H]2C)c2cc(N3C(=O)c4cccc5cccc3c45)ccc21 | -1.37 |
| CC(C)(C)N1CC=CC23O[C@@H]4/C=C\CCCOC(=O)C4[C@H]2C(=O)N(CCCCCO)[C@@H]3C1=O (stereo partly drawn) | -0.00811 |
| CN(C)CCCC[C@@H]1NC(=O)[C@@H]2C[C@H](C(=O)NCCCCCCNC(=O)CS)[C@H](c3ccc(O)cc3)N2C1=O | -0.136 |
| CC1CC/C=C\[C@H]2OC34C=CCN(CCN5CCOCC5)C(=O)[C@H]3N(CCCO)C(=O)[C@@H]4C2C(=O)O1 (stereo partly drawn) | 0.649 |
| COc1ccccc1CN1C(=O)c2ccccc2[C@](Cc2ccccc2I)(C(=O)NCC(C)C)[C@@H]1c1ccc(CO)cc1 | -0.257 |
| COCC(=C=CC[C@H](O)c1ccccc1OCCO)C[C@H](O)COCc1ccccc1 | -0.382 |
| O=C(NC1CC1)[C@@H]1c2ccccc2C(=O)N(Cc2ccc(OC(F)(F)F)cc2)[C@H]1c1ccc(CO)cc1 | 0.825 |
| O=C1C2C=CC(C(O)c3c(F)cccc3Cl)N(Nc3ccc([N+](=O)[O-])cc3)C2C(=O)N1c1ccccc1 (stereo not drawn) | -0.542 |
